Screens deposited in PubChem by National Center for Advancing Translational Sciences (NCATS).
Shown are actives, neighbours in structure and some others; about 2.3% of the full set was active somewhere.
Tau fluor counter = Counterscreen qHTS for Inhibitors of Tau Fibril Formation, Fluorescence Polarization; tau K18 P301L Alexa594 fluorescence, heparin fibrillization; Potency, µM (highest dose often 57.7 µM), without a hit: top-dose activity change, negative = decrease; actives 0.93% (n = 280,000); AID 1463, 2008; note: potency is the fitted concentration of half-maximal effect; nearly all actives have a fitted effect of over 55% in size
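Human K18 P301L tau (15 uM unlabeled plus 0.24 uM Alexa 594-labeled, final) in 100 mM sodium acetate pH 7 was mixed with compound and 20 uM heparin and incubated 6 hr at 37 C.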
USP1-UAF1 inh = Inhibitors of USP1/UAF1: Primary Screen; Ubiquitin carboxyl-terminal hydrolase 1 (Homo sapiens), O94782; recombinant USP1/UAF1, Ub-Rhodamine cleavage fluorescence; Potency, µM (series often up to 57.1 µM), for the others: at the highest dose activity change, negative = inhibition, actives largely listed as inhibitors; actives 0.23% (n = 390,000); AID 743255, 2014; note: potency is the fitted concentration of half-maximal effect; nearly all actives have a fitted effect of over 60% in size
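In this screen, compounds sit with the deubiquitinase complex (1nM) for 15 min at room temperature before Ub-Rho is added at 150nM final. Fluorescence rise is then followed for 6 reads every 60 seconds.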
Tau fibril FP = qHTS for Inhibitors of Tau Fibril Formation, Fluorescence Polarization; Microtubule-associated protein tau (Homo sapiens), P10636; K18 P301L tau heparin fibrillization, Alexa594 FP, 6 h; Potency, µM (highest dose often 57.7 µM), without a hit: at the top dose activity, negative = inhibition, actives largely listed as inhibitors; actives 0.39% (n = 280,000); note: potency is the fitted concentration of half-maximal effect; nearly all actives have a fitted effect of over 55% in size
Target sequence (P10636 561-689 P618L limits assumed): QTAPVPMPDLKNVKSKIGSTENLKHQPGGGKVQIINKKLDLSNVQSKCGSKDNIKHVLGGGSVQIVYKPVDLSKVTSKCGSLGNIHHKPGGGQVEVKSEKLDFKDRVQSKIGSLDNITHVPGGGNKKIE
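Human tau K18 […] P301L fragment, 15 uM unlabeled plus 0.24 uM Alexa 594-labeled tau (final), with compound and 20 uM heparin in 100 mM sodium acetate pH 7; 6 hr at 37 C, then Alexa 594 FP read.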
Tau fibril ThT = qHTS for Inhibitors of Tau Fibril Formation, Thioflavin T Binding | recombinant tau K18 P301L (four-repeat tau fragment), heparin-induced fibrillization, ThT fluorescence | AID 1460, 2008 | Potency, µM (top dose mostly 57.4 µM), for inactives: top-dose activity, negative = inhibition, actives largely listed as inhibitors | Microtubule-associated protein tau (Homo sapiens), P10636 | actives 2.1% (n = 270,000); note: potency is the fitted concentration of half-maximal effect; nearly all actives have a fitted effect of over 55% in size
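In this qHTS, human K18 P301L tau is incubated with compound and heparin for 6 hr at 37 C, and Thioflavin T fluorescence then reports fibril load.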
FBPA coupling cs = qHTS Assay for Inhibitors of Fructose-1,6-bisphosphate Aldolase from Giardia Lamblia: Coupling assay counterscreen; coupling enzyme system counterscreen, AmpLite Red fluorescence; actives 0.67% (n = 290,000); activity change, negative = inhibition, % at 58.2 µM, hits read low; in the data active = activity change below about -30%
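Activity here indicates interference with the coupling reaction, not aldolase inhibition. Compounds at 57.5 uM final met coupling enzymes for 10 min at RT; substrate and AmpLite Red detection followed, with a 525/598 nm fluorescence read after 20 min.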
* = called active by the depositor; [ ] = remark or other dose. Unless noted, calls come from the whole dose curve; as a rule, active = well fitted curve in the direction sought with a large enough effect; inconclusive = small, poorly fitted or top-dose-only effect, or another doubt; inactive = no such curve, though single readings can be large; an effect the other way counts as inactive or inconclusive. % is set by controls: 0 for no effect and ±100 for the full control effect.

Screening Cc1ccc(S(=O)(=O)c2c(N)n(/N=C/c3ccco3)c3nc4ccccc4nc23)cc1 returned Tau fluor counter inconclusive, USP1-UAF1 inh -12%, Tau fibril FP inconclusive, Tau fibril ThT inconclusive and FBPA coupling cs -7.
Screening COC(=O)C1=C(C(=O)OC)C(c2cc(Cl)ccc2O)c2sc(=O)[nH]c2S1 (configuration not stated) returned Tau fluor counter inconclusive, USP1-UAF1 inh -9%, Tau fibril FP -13% and Tau fibril ThT 25µM*.
`CCOc1cc(CNc2ccc(N3CCCCC3)cc2)cc(Br)c1OCC(=O)NC(C)(C)C` gave Tau fluor counter -25%, USP1-UAF1 inh -19%, Tau fibril FP -13%, Tau fibril ThT inconclusive and FBPA coupling cs 1.
COc1ccc(Br)cc1CNC(=O)c1cc(=O)[nH]c2ccc(S(=O)(=O)N3CCCCC3)cc12 was read as Tau fluor counter 4%, USP1-UAF1 inh inconclusive, Tau fibril FP inconclusive and Tau fibril ThT 7%.
For CCOC(=O)c1ccccc1NC(=O)N(C(C)C)C1CCN(C(C)=O)CC1 the results were Tau fluor counter -15%, USP1-UAF1 inh -15%, Tau fibril FP -4% and Tau fibril ThT -13%.
Screening Cc1ccc(NC(=S)NC(=O)/C=C/c2ccco2)c(O)c1 returned Tau fluor counter -30%, USP1-UAF1 inh -10%, Tau fibril FP -1%, Tau fibril ThT inconclusive and FBPA coupling cs -4.
`COc1ccc2nc(SCC(=O)Nc3ccc4c(c3)OCCO4)[nH]c2c1` gave Tau fluor counter -28%, USP1-UAF1 inh -15%, Tau fibril FP 3%, Tau fibril ThT inconclusive and FBPA coupling cs 0.
`Cc1cc(NN)nc(NS(=O)(=O)c2ccc(Cl)cc2)n1` gave Tau fluor counter -7%, USP1-UAF1 inh -3%, Tau fibril FP inconclusive, Tau fibril ThT -5% and FBPA coupling cs 0.
`COc1cc(CNc2ccc(O)cc2)cc(Br)c1OCc1ccccc1` gave Tau fluor counter 13µM*[quencher], USP1-UAF1 inh -27%, Tau fibril FP inconclusive, Tau fibril ThT 25µM* and FBPA coupling cs -41*.
Screening O=C(/C(N=Nc1cccc(C(F)(F)F)c1)=C(/O)c1cccs1)C(F)(F)F returned Tau fluor counter inconclusive, USP1-UAF1 inh -2%, Tau fibril FP -10%, Tau fibril ThT inconclusive and FBPA coupling cs -5.
For CC1=CC(C)(C)n2c(O)c(N=N)c3c(C)ccc1c32 the results were Tau fluor counter 2%, USP1-UAF1 inh -20%, Tau fibril FP -1%, Tau fibril ThT 11% and FBPA coupling cs 0.
For Cc1cccc(N=Nc2ccc(O)c3ncccc23)c1 the results were Tau fluor counter -26%, USP1-UAF1 inh 0%, Tau fibril FP inconclusive, Tau fibril ThT 2µM* and FBPA coupling cs -7.
For CCC(C)C(=O)N1c2ccccc2C(=C2SC(C(=O)OC)=C(C(=O)OC)S2)C(=S)C1(C)C (configuration not stated) the results were Tau fluor counter inconclusive, USP1-UAF1 inh -9%, Tau fibril FP inconclusive, Tau fibril ThT 4µM* and FBPA coupling cs -6.
For COc1cc([N+](=O)[O-])c2ncsc2c1 the results were Tau fluor counter 14%, USP1-UAF1 inh -15%, Tau fibril FP 6%, Tau fibril ThT 9% and FBPA coupling cs -3.
Cc1noc(C)c1C(=O)Nc1nc2ccccc2s1 was read as USP1-UAF1 inh -19%.
For CCOC(=O)c1c(C)oc2c1c1c(c3ccccc32)OCN(Cc2ccccn2)C1 the results were Tau fluor counter inconclusive, USP1-UAF1 inh -24%, Tau fibril FP inconclusive, Tau fibril ThT inconclusive and FBPA coupling cs -37*.
For COc1ccc(NC(=O)N(C)C[C@H]2Oc3ncc(Br)cc3C(=O)N([C@H](C)CO)C[C@@H]2C)cc1 the results were USP1-UAF1 inh -32%.
